This is a sample that favours compounds with a hit; in the whole collection about 17% have one here.
HT1080 IDH1KD tx: HT-1080 IDH1 knockdown cell toxicity (counter line) | HT-1080 IDH1 knockdown viability, ATP luminescence, 48 h | Potency, µM (highest dose often 46.1 µM), for inactives: at the top dose activity, negative = toxicity, hits mostly cytotoxic | 360,000 compounds, 2% hits;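 note: 0% = DMSO wells and -100% = cell-free medium wells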
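IDH1KD HT-1080 cells, 750/well, RPMI + 5% FBS; compound pinned after 2 h settling; 48 h, 37 °C; CellTiter-Glo luminescence; % activity normalised to DMSO and no-cell wells; curves fitted, classed by r2 and efficacy.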
HepG2 tox: kills HepG2 cells in TGF-b inhibitor counter-screen; HepG2 CAGA-GFP viability, ATP luminescence, 18 h; AID 588856; Potency, µM (doses to about 46.1 µM), without a hit: top-dose activity change, negative = cytotoxicity, usual class: cytotoxic; 410,000 compounds, 0.76% hits
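CellTiter-Glo luminescence gave cytotoxicity after 18 hours at 37 degrees C. The cells were HepG2 CAGA-GFP in 1% FBS DMEM, stimulated with 500 pg/mL TGF-beta after compound addition. %Activity was normalised to no-cell wells (complete cell-killing) and DMSO (no toxicity), and curves were fitted and classified.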
DT40 TDP1 CPT: DT40-hTDP1 cell growth loss with CPT | Potency, µM (doses to about 46.2 µM), without a hit: at the top dose activity change, negative = growth inhibition, hits mostly inhibitors | chicken DT40 Tdp1-/-;hTDP1 cells + 20 nM CPT, ATP luminescence, 48 h | 420,000 compounds, 12% hits; note: % is set by controls: 0 for no effect and ±100 for the full control effect; nearly all actives have a fitted effect of over 55% in size
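Cell growth measured by CellTiter-Glo luminescence after a minimum 48 h, 37 C compound exposure with 20 nM CPT in Tdp1-knockout DT40 cells stably expressing hTDP1, seeded 400/well; qHTS titration format.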
TGFb inhibitor: TGF-b pathway inhibition; Potency, µM (highest dose often 46.1 µM), for inactives: at the top dose activity, negative = inhibition, most hits filed as inhibitors; HepG2 CAGA-GFP TGF-b/SMAD3 reporter, GFP fluorescence, 18 h; TGF-beta stimulated, 500 pg/mL final; 410,000 compounds, 1.2% hits; note: % is set by controls: 0 for no effect and ±100 for the full control effect; nearly all actives have a fitted effect of over 65% in size
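First, reporter cells (HEPG2 CAGA-GFP) rested 2 h at 37 degrees C. Next, compounds were pinned in and TGF-beta added to 500 pg/mL final. After 18 h, GFP was imaged per cell and summed per well.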
HT1080-NT tox: kills 2HG-producing HT-1080-NT fibrosarcoma cells | HT-1080-NT fibrosarcoma viability, CellTiter-Glo ATP luminescence, 48 h | Potency, µM (titrated, usually from 46.1 µM), without a hit: top-dose activity, negative = less viability, most hits filed as cytotoxic | 360,000 compounds, 1.6% hits | AID 686970;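 note: NT is the 2HG producing partner of a matched IDH1 knockdown line; 0% = DMSO-treated cells and -100% = media-only wells without cells; nearly all actives have a fitted effect of over 55% in size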
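750 cells/well, RPMI + 5% FBS; 2 h settle, compound pin-transfer, 48 h at 37 degrees C. CellTiter-Glo 10 min RT, luminescence. Normalized to DMSO and media-only wells.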
TDP1 cell noCPT: qHTS for Inhibitors of human tyrosyl-DNA phosphodiesterase 1 (TDP1): qHTS in cells in absence of CPT; DT40 Tdp1-/- hTDP1 cells, no CPT, ATP luminescence, 48 h; Potency, µM (series often up to 46.2 µM), for the others: at the highest dose activity change, negative = growth inhibition, usual class: inhibitors; 420,000 compounds, 15% hits; note: % is set by controls: 0 for no effect and ±100 for the full control effect; nearly all actives have a fitted effect of over 55% in size
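Seeded 400 DT40-hTDP1 cells/well (vehicle DMSO, no 20 nM CPT); pinned compounds; ≥48 hr at 37 °C; CellTiter-Glo luminescence as viability measure.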
Active calls of the source: *; ? = inconclusive; . = no result shown; ! = not active in a repeat. Calls come from the whole dose curve; as a rule, active = well fitted curve in the direction sought with a large enough effect; inconclusive = small, poorly fitted or top-dose-only effect, or another doubt; inactive = no such curve, though single readings can be large; an effect the other way counts as inactive or inconclusive. Potency is the fitted concentration of half-maximal effect.

SMILES | HT1080 IDH1KD tx | HepG2 tox | DT40 TDP1 CPT | TGFb inhibitor | HT1080-NT tox | TDP1 cell noCPT
Cc1ccc2nc(-c3ccco3)c(CC(C)(C)C)n2c1 | 8.4% | -29.5% | 10.3µM* | ? | -1.6% | 9.2µM*
CC1CCC(NC(=O)Cn2ncc3c4ccccc4n(Cc4ccc(F)cc4)c3c2=O)CC1 (centres undefined) | . | -2.6% | ? | 2.4% | . | ?
C/C(=N\NC(=S)NCc1ccccc1)c1ccc(C)o1 | -5.0% | -13.3% | ? | -15.2% | 1.7% | 5.17µM*
COc1ccc(Nc2nc(N)c3ccccc3n2)c(OC)c1 | ? | -13.8% | 12.1% | -1.6% | -21.8% | -34.4%
O[C@@H]1CN(Cc2cccs2)[C@@H](c2ccc(Cl)cc2)C[C@H]1n1cc(C2CC2)nn1 | -28.3% | -8.2% | ? | -6.4% | ? | ?
Cc1ccccc1Cn1c(CN2CCC(C(=O)NCCN(C)C)CC2)cc2ccccc21 | . | 10µM* | 3.26µM* | 12.6µM* | . | 4.11µM*
CC1=C(C(=O)OCc2ccccc2)C(c2ccc([N+](=O)[O-])cc2)NC(=O)N1CCCCCC(=O)O (centres undefined) | -0.3% | -9.9% | ? | 2.7% | -8.7% | -14.0%
Oc1ccc(Cl)cc1C1C=C(c2ccc3c(c2)OCO3)NC(c2cc(Br)ccc2F)N1 (centres undefined) | . | 14.1µM* | . | 7.94µM* | . | .
CCCN1CCN(C(=O)C(C)n2nc(C)c3sc4ccccc4c3c2=O)CC1 (centres undefined) | -8.5% | 0.3% | ? | 9.7% | -4.2% | 18.4µM*
CCCCN(C)CC(O)Cn1cc(/C=C/C(=O)c2ccc(OC)c(OC)c2)c2ccccc21 (centres undefined) | . | -98.5% | 18.4µM* | ? | . | 20.6µM*
CCN1CCN(C(=O)c2ccc3c(c2)N(Cc2ccccc2)C(=O)c2ccccc2S3(=O)=O)CC1 | 6.6% | -21.3% | -7.9% | 8.5% | 17.7% | -23.6%
CC(C)(C)NC(=O)c1cccc(NC(=O)c2ccc(NC(=O)c3ccco3)cc2)c1 | . | -34.4% | 13µM* | ? | . | ?
CC(=O)Nc1c(Cl)cnn(-c2ccccc2)c1=O | 1.9% | -4.4% | 7.4% | 23.0% | 12.4% | -5.9%
CCN(c1ccccc1)c1nnc(NC(=O)Nc2ccccc2F)s1 | . | -23.2% | ? | -5.1% | . | 2.59µM*
CCOC(=O)c1c(-c2ccc(Br)cc2)csc1NC(=O)c1ccc(C(C)(C)C)cc1 | . | -9.9% | -7.5% | 4.6% | . | 2.2%
COc1ccc(-c2nc(CS(=O)(=O)CC(=O)NCc3ccc(F)cc3)c(C)o2)cc1 | 1.3% | 0.0% | -15.2% | 9.7% | -20.6% | 19.3%
c1ccc2c(NC3CCNCC3)nc(-c3ccoc3)nc2c1 | . | . | -2.7% | . | . | -2.8%
CCOc1ccc(C2=C(C(=O)CC)Sc3nncn3N2C(=O)CC)cc1 | . | -82.4% | 16.4µM* | ? | . | ?
Cc1cc(C)c2c(N)c(C(=O)N3CCc4ccccc4C3)sc2n1 | -4.3% | -32.5% | ? | ? | 2.0% | 29.1µM*
COc1cccc(-c2cc(C(=O)Nc3cc(OC)c(OC)c(OC)c3)on2)c1 | . | -18.0% | 5.8µM* | 0.6% | . | 2.91µM*
Cc1cc(C)c(OCC(=O)N(Cc2cccc(F)c2)Cc2ccco2)c(C)c1 | . | 11.2µM* | 14.6µM* | -48.8% | . | 18.4µM*
Cc1nn(Cc2ccc(C(=O)Nc3ccccc3C(F)(F)F)o2)c(C)c1Br | -5.5% | -17.3% | ? | ? | -10.0% | ?
O=C(COc1cc2oc(=O)c3c(c2cc1Cl)CCC3)NCCN1CCOCC1 | 11.9% | 0.7% | -18.9% | 4.9% | 7.8% | -18.8%

Compound activity from PubChem BioAssay.
